Results reported in PubChem BioAssay.
Several values for one entry are separate records, joined by “and”; a condition that tells them apart may be missing. Equal entries are not always repeated. Activity calls are given as the source filed them.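 The calls were made as follows, unless noted: active = compounds whose cell count with miR-34 switched on is under 0.7 times the count with it off; inactive = the rest.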

Tests used:
[1] = sensitizers of A549 cells to miR-34 induction, primary screen, imaging, A549 dox-inducible miR-34, nuclei and caspase counts (AID 1347080); details: A549 miR-34 inducible, Hoechst nuclei count, 48 h; also: test concentration not given here
[2] = survival rescue of mitochondrial mutant cells in low glucose, primary screen, MELAS cybrids, Rieske KO mouse fibroblasts, CellTiter-Glo (AID 1508586;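 active = mean z-score across replicates of 1.96 or higher in either the MELAS or the Rieske mutant cell line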;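 also: test concentration not given here; z relative to plate mean and SD of compound and empty wells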)
[3] = viability rescue of complex I mutant cybrids, primary screen, cell-based, galactose medium, ATP luminescence (AID 1645843;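 active = z-score of at least 1.8 in each of two replicates, scored against plate mean and spread of sample wells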;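 also: positive z means more ATP and so rescue of galactose-driven cybrid death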); details: complex I mutant cybrid cells, 72 h, stronger effect = higher value
[4] = stronger effect = lower value, cell number ratio, induced over uninduced
[5] = measured here: relative caspase fold change +Dox/-Dox
[6] = measured here: total cells with miR-34 induction, stronger effect = lower value
[7] = measured here: total cells without miR-34 induction
[8] = MELAS cybrid survival, CellTiter-Glo 48 h, stronger effect = higher value
[9] = Rieske KO mouse fibroblast survival, CellTiter-Glo 72 h

SMILES	fold change [1, 4]	fold change [1, 5]	cell count [1, 6]	cell count [1, 7]	z-score [2, 8]	z-score [2, 9]	z-score [3]
CC(c1ncncc1F)[C@](O)(Cn1cncn1)c1ccc(F)cc1F (stereo not given in full)	0.956 (inactive) and 0.928 (inactive)	2.43 and 0.867	9660 and 8390	10100 and 9030	-0.404 (inactive)	0.698	0.71 (inactive)
Nc1cccc(-c2cccc(OCc3ccccc3)c2)n1	0.803 (inactive)	1.74	7230	9010	-0.19 (inactive)	-0.156	-0.555 (inactive)
O=C(O)c1ccc(-c2ccc([N+](=O)[O-])cc2Cl)o1	0.876 (inactive)	0.203	8260	9440	0.0167 (inactive)	-0.308	0.255 (inactive)
CN(C)Cc1cn(CC2CCN(C(=O)c3ccc4c(c3)OCO4)CC2)nn1	0.896 (inactive)	1.18	9300	10400	-0.121 (inactive)	-0.477	-0.48 (inactive)
O=C(O)CC(O)CC(O)C=Cc1c(C2CC2)nc2ccccc2c1-c1ccc(F)cc1 (stereo not given)	0.905 (inactive) and 0.948 (inactive)	0.849 and 0.847	771 and 1550	852 and 1630	1.33 (inactive)	-0.125	-1.86 (inactive)
Cc1cccc(CN2CCN(c3ncnc4sccc34)CC2=O)c1	0.946 (inactive)	2.04	4670	4940	-0.529 (inactive)	-0.501	2.43 (inactive)
OCCCc1cn(CC2CCN(c3ncnc4nc[nH]c34)CC2)nn1	0.959 (inactive)	1.9	8820	9200	0.238 (inactive)	-0.383	-0.565 (inactive)
CC(C)c1nc(CN(C)C(=O)NC(C(=O)NC(Cc2ccccc2)CC(O)C(Cc2ccccc2)NC(=O)OCc2cncs2)C(C)C)cs1 (stereo not given)	0.948 (inactive) and 0.95 (inactive)	1.44 and 0.946	7230 and 6000	7630 and 6320	-0.434 (inactive)	0.643	-0.03 (inactive)
CCOc1cc(CC(=O)NC(CC(C)C)c2ccccc2N2CCCCC2)ccc1C(=O)O (stereo not given)	0.993 (inactive) and 0.919 (inactive)	2 and 0.721	8780 and 7660	8840 and 8340	-0.382 (inactive)	0.561	1.65 (inactive)
O=[N+]([O-])c1ccc(-c2ccn[nH]2)cc1	0.922 (inactive)	0.744	8360	9070	-0.915 (inactive)	-0.293	0.59 (inactive)
CC(C)n1cc(-c2cc(C(=O)N(C)Cc3cccnc3)c3cc(F)ccc3n2)cn1	0.861 (inactive)	1.63	9060	10500	-0.238 (inactive)	0.816	-0.535 (inactive)
CC(C)n1ncc(NC(=O)Cn2ccc(-c3ccc(C(F)(F)F)cc3)n2)n1	0.965 (inactive)	1.03	5250	5440	1.15 (inactive)	-0.0246	0.42 (inactive)
CCNC(=O)c1cccnc1N1CCN(c2ccc(Cl)cc2)CC1	0.873 (inactive)	0.821	7830	8970	-0.247	2.02	0.35 (inactive)
NNC(=O)c1ccc(-c2ccccc2Cl)o1	0.826 (inactive)	0.386	7740	9360	0.702 (inactive)	-0.293	0.765 (inactive)
O=c1[nH]cnc2sc3c(c12)CCCC3	0.885 (inactive)	0.876	8460	9560	-0.212 (inactive)	0.0845	0.635 (inactive)
Cc1c(Br)c(=O)oc2c(Br)c(O)ccc12	0.86 (inactive)	0.806	8490	9870	0.723 (inactive)	-0.168	-0.145 (inactive)
CCCCS(=O)(=O)CCC(=O)O	0.879 (inactive)	0.837	8330	9470	-0.282 (inactive)	-0.71	-0.155 (inactive)
CCn1cc(CNC(=O)Nc2nnc(C(C)(C)C)s2)cn1	0.886 (inactive)	2.1	8600	9710	0.641 (inactive)	-0.73	-0.6 (inactive)
COc1cccc2ncn(Cc3nc4ccccc4o3)c(=O)c12	0.951 (inactive)	1.68	8290	8720	-0.0437 (inactive)	-0.268	-0.545 (inactive)
O=C(O)C(C(=O)O)c1ccccc1	0.911 (inactive)	0.169	8920	9780	0.44 (inactive)	-0.084	0.49 (inactive)
COc1ccc2c(c1)CCN(C(=O)Nc1n[nH]c(-c3ccco3)n1)C2	0.87 (inactive)	1.45	7950	9130	0.18	3.56	0.245 (inactive)
CN(C)c1ccc(C(=O)O)cc1	0.927 (inactive)	0.253	8940	9650	-0.46 (inactive)	0.0916	0.71 (inactive)
COc1cccc(-n2cc(-c3ccnc(NCCc4cnc[nH]4)n3)cn2)c1	0.891 (inactive)	1.29	7850	8810	-0.718 (inactive)	0.696	1.87 (inactive)
c1ccc(CN2CCC(Nc3ncnc4sccc34)CC2)nc1	0.895 (inactive)	1.42	5240	5860	-0.277 (inactive)	-0.421	-0.58 (inactive)
CCNc1ncc(-c2cc(C(=O)N(C)CCN(C)C)c3cc(F)ccc3n2)cn1	0.912 (inactive)	2.18	8760	9610	-0.0763 (inactive)	-0.44	-0.56 (inactive)
Cc1ccc2c(C(=O)N3C[C@H]4CC[C@H]3C4)cc(-c3cnn(C(C)(C)C)c3)nc2c1	0.854 (inactive)	1.66	6940	8130	-0.72 (inactive)	0.542	1.56 (inactive)
Cc1cccc2c(C(=O)N3C4CCCCC3CCC4)cc(-c3cncnc3)nc12	0.922 (inactive)	1.14	8060	8740	0.139 (inactive)	-0.667	-0.275 (inactive)
CCSCCNc1nccc(-c2cn(C)nc2C)n1	0.861 (inactive)	2.06	8420	9770	-0.242 (inactive)	0.458	-0.585 (inactive)
Cc1nn(C)cc1-c1ccnc(NCC(C)Oc2cccnc2)n1 (stereo not given)	0.898 (inactive)	1.28	8650	9640	-0.961 (inactive)	0.57	-0.525 (inactive)
OCCCc1cn(C2CCN(c3nn4cnnc4c4ccccc34)CC2)nn1	0.902 (inactive)	1.35	8970	9940	0.105 (inactive)	-0.51	-0.54 (inactive)
